# Assay results reported in PubChem BioAssay (NCI).
# The panel holds about 79,000 compounds, 15% with a hit somewhere; the sample as a whole holds those more often. A number with no mark means an inactive call. Cut-off read from the data, not from the text of the source: active = growth inhibition above about 70%; inactive = the rest.
# Experiment: NCI Yeast Anticancer Drug Screen. Data for the bub3 strain (AID 167)
# Conditions: S. cerevisiae bub3 mutant strain, at 50.0 µM, stronger effect = higher value
# Summary of the method: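 Yeast carrying a defined mutation is treated with each compound, and growth is compared with that of vehicle-exposed cells to give inhibition.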
row,Compound,growth inhibition [%]
1,CC12CCC(CC1)C(C)(C)O2,-1.25
2,O=C(/C=C(\[O-])c1ccccc1)CCCCCCC(=O)/C=C(\[O-])c1ccccc1.O=C(/C=C(\[O-])c1ccccc1)CCCCCCC(=O)/C=C(\[O-])c1ccccc1.O=C(/C=C(\[O-])c1ccccc1)CCCCCCC(=O)/C=C(\[O-])c1ccccc1.[La+3].[La+3],12.3
3,C=C1C(=O)OC2CC(C)C3(O)CCC(=O)C3(C)CC12 (configuration not stated),-18.4
4,COc1c2c(c3c(c1OC)c(=O)c1ccccc1n3C)OCO2,8.8
5,CC1OC23CCCCC2C(C#N)(C#N)C1(C#N)C(=N)O3 (configuration not stated),-35
6,Cc1ccc(/C=C2/N=C(N/N=C\c3ccccc3)NC2=O)cc1,-9.1

# Experiment: NCI Yeast Anticancer Drug Screen. Data for the mlh1 rad18 strain (AID 175)
# Conditions: S. cerevisiae mlh1 rad18 strain growth inhibition; at 50.0 µM; stronger effect = higher value
# Summary of the method: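 Cells of a genetically altered yeast strain, deficient in DNA damage repair, were treated with compound. Their growth was then compared with that of vehicle-treated cultures to give inhibition.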
row,Compound,growth inhibition [%]
1,CN(c1ccccc1Cl)S(C)(=O)=O,-0.25
2,C=CC(COC(=O)C(C)(C)OC(C)=O)c1ccc(OC(=O)C(C)C)c(OC)c1 (configuration not stated),-76.1
3,O=C1CC(c2ccccc2)NCCCCN2CC(CN1)C(C(O)c1ccccc1)C2=O (configuration not stated),-49
4,COC(=O)c1cc(C#N)[nH]c1-c1ccsc1,6.9
5,O=Cc1ccc2c(c1Cl)C(=O)c1ccccc1C2=O,68.3
6,N/N=C(\C(=O)Nc1ccc([N+](=O)[O-])cc1)C(C1=Nc2cc([N+](=O)[O-])ccc2NC1)[N+](=O)[O-] (configuration not stated),16.9
7,NC(CCC(=O)OCc1ccccc1)C(=O)OCc1ccccc1 (configuration not stated),9.25
8,CC(=O)NS(=O)(=O)c1ccc2sc(C)nc2c1,-27.7
9,Cc1cc(S(=O)(=O)O)c(NC(=O)c2oc3cc(O)ccc3c(=O)c2C)cc1Cl,3.95
10,COc1cccc(/C=C/C(=O)c2ccc(Cl)cc2)c1OC,16.2
11,COc1cc([C@H]2OC[C@@H]3C(c4cc(OC)c5c(c4)OCO5)OC[C@H]23)cc(OC)c1OC (some centres not stated),-53.1
12,COc1cc2c3cc1Oc1c(OC)c(OC)cc4c1C(Cc1ccc(O)c(c1)-c1cc(ccc1OC)CC3N(C)CC2)N(C)CC4 (configuration not stated),-13.7
13,COc1ccc(OC)c(N(CN2C(=O)CCC2C(=O)O)C(C)=O)c1 (configuration not stated),-23.3
14,O=C(O)c1cn(C2CC2)c2cc(N3CCNCC3)c(F)cc2c1=O,-0.35
15,CC1=NN(c2ccccc2)C(=O)C1C(=O)c1ccccc1 (configuration not stated),14
16,COc1ccc(NCc2ccc(C)cc2)cc1,3.45
17,ClCCCC1(CCCCl)OCCO1,-2.2
18,O=c1oc(-c2cccc([N+](=O)[O-])c2)nc2ccccc12,4.8

row,Compound,growth inhibition [%]
1,COc1cc(C2N(c3ccccc3)CCN2c2ccccc2)cc(OC)c1OC,43.1
2,CCOc1ccc(NC(=O)C2CCC(C)(C(=O)O)C2(C)C)cc1 (configuration not stated),-0.8
3,CC12CCC(CC1)C(C)(C)O2,4.7
4,O=C1c2ccccc2C(=O)c2c1cccc2N1C(=O)C=CC1=O,63.7
5,O=C(/C=C(\[O-])c1ccccc1)CCCCCCC(=O)/C=C(\[O-])c1ccccc1.O=C(/C=C(\[O-])c1ccccc1)CCCCCCC(=O)/C=C(\[O-])c1ccccc1.O=C(/C=C(\[O-])c1ccccc1)CCCCCCC(=O)/C=C(\[O-])c1ccccc1.[La+3].[La+3],-10.1
6,O=C1c2ccccc2C(=O)N1/N=C/c1cc(Cl)cc(Cl)c1O,-4.95
7,C=C1C(=O)OC2CC(C)C3(O)CCC(=O)C3(C)CC12 (configuration not stated),-33.5
8,O=C(NC(CO)C(O)c1ccc([N+](=O)[O-])cc1)C(Cl)Cl (configuration not stated),-19.5
9,COc1c2c(c3c(c1OC)c(=O)c1ccccc1n3C)OCO2,13.2
10,CC1OC23CCCCC2C(C#N)(C#N)C1(C#N)C(=N)O3 (configuration not stated),2.95
11,CCCCCCCCCC(O)CCCCC (configuration not stated),15.3
12,Cc1ccc(/C=C2/N=C(N/N=C\c3ccccc3)NC2=O)cc1,-41.1
13,c1coc(-c2nc(N=C3N=c4ccccc4=N3)[nH]c2-c2ccco2)c1,4
14,CCOc1ccc(Br)cc1/C=N/NS(=O)(=O)c1ccc(C)cc1,8.35
15,CCn1c2[n+](c3ccccc31)CCC2,3.65
16,CC(C)N(C)c1ccc(N=Nc2cc(Cl)ccc2Cl)cc1,-24.4
17,CC(=O)CCN(Cc1ccccc1)Cc1ccccc1,22.4
18,CCCCN1CCNCC1,-2.55
